In PubChem BioAssay (NCATS):
Inconclusive results are not listed. Active and inactive are the calls of the source. Calls follow the shape of the dose curve; as a rule, active = well fitted curve in the direction sought with a large enough effect; inconclusive = small, poorly fitted or top-dose-only effect, or another doubt; inactive = no such curve, though single readings can be large; an effect the other way counts as inactive or inconclusive.

Columns and labels:
[1] = Cell Viability - H-4-II-E (AID 543);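 also: cells exposed to compound for 40 hours; % is scaled to controls: 0 for no effect and ±100 for the full control effect; nearly all actives have a fitted effect of over 35% in size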
Method in brief: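 Here, cytotoxicity is measured in the rat hepatoma line H-4-II-E as loss of intracellular ATP after 40 hr compound treatment, detected by luciferase luminescence.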

[2] = Cell Viability - SH-SY5Y (AID 544); conditions: SH-SY5Y neuroblastoma cell viability; viability change, negative = cytotoxic: at 92.2 µM (top of the series);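 also: cells exposed to compound for 40 hours; nearly all actives have a fitted effect of over 55% in size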
Method in brief: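 Cytotoxicity is scored as a concentration-dependent fall in intracellular ATP in human SH-SY5Y cells treated 40 hr in complete culture medium. Potency is expressed as AC50 from a Hill equation fit.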

[3] = Cell Viability - Renal Proximal Tubule (AID 545);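 also: cells exposed to compound for 40 hours; nearly all actives have a fitted effect of over 40% in size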
Method in brief: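 Primary rat renal proximal tubule cells (1000/well) were treated with compounds for 40 hr at 37 °C in complete medium. Intracellular ATP was measured by CellTiter-Glo luminescence, and AC50 values came from Hill-equation fits of concentration-response data.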

[4] = Cell Viability - Mesenchymal (AID 546);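 also: cells exposed to compound for 40 hours before reading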
Method in brief: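 Normal human renal glomerulus-derived kidney mesenchymal cells, 1000 per well in complete medium, were treated with compounds for 40 hr at 37 °C. Viability was read as intracellular ATP by CellTiter-Glo luminescence; AC50 values came from Hill-equation fits of qHTS concentration-response data.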

[5] = Cellular Toxicity (caspase-3) HepG2 (AID 654);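 also: cells exposed to compound for 16 hours before reading; 0% = DMSO alone and 100% = caspase signal from 100 µM tamoxifen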
Method in brief: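 qHTS, HepG2, 1500 cells/well, complete medium; cpd 16 h 37 °C; Caspase-Glo 3/7, 20 min RT; lum. Norm: DMSO vs 100 uM tamoxifen; AC50 Hill fit.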

[6] = Cellular Toxicity (caspase-3) Jurkat (AID 655); conditions: Jurkat caspase-3 activation, luminescence; caspase-3 activation: at 92.2 µM (top of the series), DMSO = 0%, tamoxifen = 100%;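 also: cells exposed to compound for 16 h at 37 °C before reading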
Method in brief: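 Jurkat cells (5000/well) in complete medium were treated with compounds for 16 hr at 37 °C, then Caspase-Glo 3/7 luminescence was read after 20 min at room temperature. Data normalized to DMSO (basal) and 100 uM tamoxifen (100%); AC50 from Hill fit.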

[7] = Cellular Toxicity (caspase-3) HUV-EC-C (AID 656)
Method in brief: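 HUV-EC-C endothelial cells, 1000/well, were pre-incubated 5 hr at 37°C, then exposed to compounds for 16 hr at 37°C. Caspase-Glo 3/7 luminescence was read after 20 min at room temperature. AC50 came from Hill fits, normalized to DMSO and 100 uM tamoxifen.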

[8] = Cellular Toxicity (caspase-3) SHSY5Y (AID 657)
Method in brief: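 SH-SY5Y human neuroblastoma cells (1500/well) were treated with compounds for 16 h at 37 °C, then Caspase-Glo 3/7 luminescence was read after 1 h at room temperature. Data normalized to DMSO and 10 uM staurosporine; AC50 from Hill fits.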

[9] = Cellular Toxicity (caspase-3) BJ (AID 658);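 also: 0% = DMSO basal and 100% = 10 µM staurosporine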
Method in brief: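 Luminescent aminoluciferin-substrate cleavage reports caspase 3/7 activity in normal human BJ fibroblasts after 16 hr compound exposure at 37 °C. Normalized to DMSO (basal) and 10 uM staurosporine (100%); AC50 from Hill fit of concentration-response.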

[10] = Cellular Toxicity (caspase-3) MRC-5 (AID 659);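 also: 0% = DMSO basal and 100% = 10 µM staurosporine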
Method in brief: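 Luminescence from caspase-cleaved aminoluciferin substrate (Caspase-Glo 3/7, 1 hr RT) reports caspase 3/7 activity in MRC-5 lung fibroblasts after 16 hr compound exposure. Normalized to DMSO basal and 10 uM staurosporine as 100%; AC50 from Hill fits.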

[11] = Cellular Toxicity (caspase-3) Mesangial (AID 660); conditions: mesangial cells, normalized: DMSO 0%, 100 µM tamoxifen 100%; at 91.7 µM (top of the series);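 also: combined caspase 3 and 7 activity read by Caspase-Glo luminescence; cells exposed to compound for 16 h before the caspase read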
Method in brief: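 Concentration-response qHTS: compound-induced rise in caspase 3/7 luminescence in human mesangial cells after 16 h, normalized to DMSO and 100 uM tamoxifen controls.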

[12] = Cellular Toxicity (caspase-3) SK-N-SH (AID 661);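 also: 0% = DMSO basal and 100% = 10 µM staurosporine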
Method in brief: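 Caspase 3/7 activation is measured as a luminescence increase from aminoluciferin released by substrate cleavage in SK-N-SH cells after 16 hr compound treatment; values are AC50 from concentration-response curves.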

[13] = Cellular Toxicity (caspase-3) H-4-II-E (AID 663); conditions: H-4-II-E rat hepatoma, scaled: DMSO 0%, 100 µM tamoxifen 100%; at 92.2 µM (top of the series);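 also: cells exposed to compound for 16 hr before readout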
Method in brief: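 Luminescence from caspase-cleaved aminoluciferin substrate, read 20 min after reagent addition, reports caspase 3/7 activation in rat H-4-II-E cells after 16 hr compound exposure. Normalized to DMSO (basal) and 100 uM tamoxifen (100%); AC50 from Hill fits.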

[14] = Cellular Toxicity (caspase-3) Hek293 (AID 664); conditions: HEK293 caspase-3 activation, DMSO = 0%, 100 µM tamoxifen = 100%; at 92.2 µM (top of the series);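 also: cells exposed to compound for 16 h at 37 °C before readout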
Method in brief: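 Activation of caspase-3/7 is measured as increased luminescence from cleaved peptide-aminoluciferin substrate in HEK293 cells treated 16 hours at 37 °C. AC50 values come from Hill-equation fits of concentration-response data.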

[15] = Cellular Toxicity (caspase-3) N2a (AID 665);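 also: compound exposure lasted 16 h at 37 °C before readout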
Method in brief: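 Plated mouse neuroblastoma N2a cells received titrated compounds for 16 h in complete medium. Caspase activity was then detected with a peptide-aminoluciferin luminescent reagent.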

[16] = Cellular Toxicity (caspase-3) NIH 3T3 (AID 666);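 also: 0% = DMSO basal and 100% = 100 µM tamoxifen stimulation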
Method in brief: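 Concentration-response qHTS in NIH 3T3 mouse fibroblasts scores caspase-3/7 activation as rising luminescence after 16 hr compound exposure. Signals are scaled between DMSO-only and 100 uM tamoxifen.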

[17] = Cellular Toxicity (caspase-3) Renal Proximal Tubule (AID 667); conditions: Potency: caspase-3 activation;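 also: cells exposed to compound for 16 hours at 37 °C before detection; 0% = DMSO basal and 100% = 10 µM staurosporine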
Method in brief: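 Primary rat proximal tubule cells, 1000/well, 5 h plating at 37 °C, then compound 16 h at 37 °C. Caspase-Glo 3/7 reagent, 1 h RT, luminescence. Normalized to DMSO (basal) and 10 uM staurosporine (100%); Hill-fit AC50.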

[18] = target: Cytochrome P450 3A4 (Homo sapiens) (UniProt P08684); test: qHTS Assay for Inhibitors and Substrates of Cytochrome P450 3A4 (AID 884); also: % is scaled to controls: 0 for no effect and ±100 for the full control effect; nearly all actives have a fitted effect of over 50% in size
Sequence of Cytochrome P450 3A4 (Homo sapiens) (P08684 whole entry, looked up): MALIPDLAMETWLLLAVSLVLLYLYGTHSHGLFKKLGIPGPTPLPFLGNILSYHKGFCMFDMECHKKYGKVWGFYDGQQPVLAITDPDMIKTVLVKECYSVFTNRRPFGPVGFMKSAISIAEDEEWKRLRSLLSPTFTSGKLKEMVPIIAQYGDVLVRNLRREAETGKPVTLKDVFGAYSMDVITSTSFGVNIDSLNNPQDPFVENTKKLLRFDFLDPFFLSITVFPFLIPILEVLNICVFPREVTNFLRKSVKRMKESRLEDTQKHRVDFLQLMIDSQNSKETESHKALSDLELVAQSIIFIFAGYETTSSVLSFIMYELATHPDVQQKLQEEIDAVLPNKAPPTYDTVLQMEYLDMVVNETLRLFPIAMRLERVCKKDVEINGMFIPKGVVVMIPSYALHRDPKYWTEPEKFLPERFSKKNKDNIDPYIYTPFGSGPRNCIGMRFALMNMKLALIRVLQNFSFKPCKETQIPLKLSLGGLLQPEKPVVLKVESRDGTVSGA
Method in brief: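 20 nM human CYP3A4 with 25 uM Luciferin-PPXE (at KM) in 200 mM KPO4, preincubated 10 min with compound; NADPH regeneration started a 60 min RT reaction. Luciferin detected by luminescence, normalized to 57 uM ketoconazole as full inhibition.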

[19] = Cell Viability - LYMP2-001 (AID 921);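 also: 0% = DMSO only and full inhibition = tetraoctylammonium bromide control wells; nearly all actives have a fitted effect of over 70% in size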
Method in brief: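 Human lymphoblastoid cells (Coriell), 2500 per well, were preincubated 5 hr at 37 C, then exposed to compounds in complete medium for 24 hr at 37 C. Cellular ATP was read by CellTiter-Glo luminescence; AC50 from Hill fits of concentration-response data.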

Cc1ccc(C#N)cc1
inactive: Potency [1] | Potency [2] | Potency [3] | Potency [4] | Potency [5] | caspase-3 activation [6] 0.554% | outcome [7] | outcome [8] | outcome [9] | outcome [10] | caspase-3 activation [11] -0.175% | outcome [12] | caspase-3 activation [13] 0.0504% | caspase-3 activation [14] 0.103% | outcome [15] | outcome [16] | Potency [17] | Potency [18] | Potency [19]

Nc1ccc(F)cc1F
inactive: Potency [1] | Potency [2] | Potency [3] | Potency [4] | Potency [5] | caspase-3 activation [6] 1.31% | outcome [7] | outcome [8] | outcome [9] | outcome [10] | caspase-3 activation [11] -0.571% | outcome [12] | caspase-3 activation [13] -0.359% | caspase-3 activation [14] 0.487% | outcome [15] | outcome [16] | Potency [17] | Potency [18] | Potency [19]

OC(CCl)CCl
inactive: Potency [1] | Potency [2] | Potency [3] | Potency [4] | Potency [5] | caspase-3 activation [6] 0.028% | outcome [7] | outcome [8] | outcome [9] | outcome [10] | caspase-3 activation [11] 2.07% | outcome [12] | caspase-3 activation [13] 1.01% | caspase-3 activation [14] 2.01% | outcome [15] | outcome [16] | Potency [17] | Potency [18] | Potency [19]

Nc1cccc([N+](=O)[O-])c1
inactive: Potency [1] | Potency [2] | Potency [3] | Potency [4] | Potency [5] | caspase-3 activation [6] 0.664% | outcome [7] | outcome [8] | outcome [9] | outcome [10] | caspase-3 activation [11] -0.828% | outcome [12] | caspase-3 activation [13] 0.491% | caspase-3 activation [14] 0.377% | outcome [15] | outcome [16] | Potency [17] | Potency [18]

CC(C)N(C)C
inactive: Potency [1] | Potency [2] | Potency [3] | Potency [4] | Potency [5] | caspase-3 activation [6] -0.157% | outcome [7] | outcome [8] | outcome [9] | outcome [10] | caspase-3 activation [11] 0.455% | outcome [12] | caspase-3 activation [13] 0.576% | caspase-3 activation [14] 1.04% | outcome [15] | outcome [16] | Potency [17] | Potency [18] | Potency [19]

CCCC=O
inactive: Potency [1] | Potency [2] | Potency [3] | Potency [4] | Potency [5] | caspase-3 activation [6] -0.873% | outcome [7] | outcome [8] | outcome [9] | outcome [10] | caspase-3 activation [11] -0.494% | outcome [12] | caspase-3 activation [13] -1.37% | caspase-3 activation [14] -2.73% | outcome [15] | outcome [16] | Potency [17] | Potency [18] | Potency [19]

CCCCCCCCN
inactive: Potency [1] | Potency [2] | Potency [3] | Potency [4] | Potency [5] | caspase-3 activation [6] 1.3% | outcome [7] | outcome [8] | outcome [9] | outcome [10] | caspase-3 activation [11] -0.125% | outcome [12] | caspase-3 activation [13] 0.977% | caspase-3 activation [14] 0.408% | outcome [15] | outcome [16] | Potency [17] | Potency [18] | Potency [19]
